This is an account of results in PubChem BioAssay (NCATS).

Structures are written as SMILES. Results filed as inconclusive are left out. A call without a number means that no potency is given here. The source made the active and inactive calls. Unless noted, calls follow the shape of the dose curve; as a rule, active = well fitted curve in the direction sought with a large enough effect; inconclusive = small, poorly fitted or top-dose-only effect, or another doubt; inactive = no such curve, though single readings can be large; an effect the other way counts as inactive or inconclusive.

Chain of Thyrotropin-releasing hormone receptor (Homo sapiens) (P34981 whole entry, looked up): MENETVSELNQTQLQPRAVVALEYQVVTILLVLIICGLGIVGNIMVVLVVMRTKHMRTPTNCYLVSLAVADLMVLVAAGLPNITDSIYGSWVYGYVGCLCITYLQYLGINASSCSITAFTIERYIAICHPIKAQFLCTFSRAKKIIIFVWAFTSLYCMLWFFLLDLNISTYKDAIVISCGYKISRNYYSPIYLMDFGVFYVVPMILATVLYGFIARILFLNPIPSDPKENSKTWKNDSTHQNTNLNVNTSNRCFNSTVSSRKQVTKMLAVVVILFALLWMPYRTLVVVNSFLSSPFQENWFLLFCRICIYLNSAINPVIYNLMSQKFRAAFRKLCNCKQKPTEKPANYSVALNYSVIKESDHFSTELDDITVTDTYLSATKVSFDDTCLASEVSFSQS
Chain of ATPase family AAA domain-containing protein 5 (Homo sapiens) (Q96QE3 whole entry, looked up, the tested form may be a part): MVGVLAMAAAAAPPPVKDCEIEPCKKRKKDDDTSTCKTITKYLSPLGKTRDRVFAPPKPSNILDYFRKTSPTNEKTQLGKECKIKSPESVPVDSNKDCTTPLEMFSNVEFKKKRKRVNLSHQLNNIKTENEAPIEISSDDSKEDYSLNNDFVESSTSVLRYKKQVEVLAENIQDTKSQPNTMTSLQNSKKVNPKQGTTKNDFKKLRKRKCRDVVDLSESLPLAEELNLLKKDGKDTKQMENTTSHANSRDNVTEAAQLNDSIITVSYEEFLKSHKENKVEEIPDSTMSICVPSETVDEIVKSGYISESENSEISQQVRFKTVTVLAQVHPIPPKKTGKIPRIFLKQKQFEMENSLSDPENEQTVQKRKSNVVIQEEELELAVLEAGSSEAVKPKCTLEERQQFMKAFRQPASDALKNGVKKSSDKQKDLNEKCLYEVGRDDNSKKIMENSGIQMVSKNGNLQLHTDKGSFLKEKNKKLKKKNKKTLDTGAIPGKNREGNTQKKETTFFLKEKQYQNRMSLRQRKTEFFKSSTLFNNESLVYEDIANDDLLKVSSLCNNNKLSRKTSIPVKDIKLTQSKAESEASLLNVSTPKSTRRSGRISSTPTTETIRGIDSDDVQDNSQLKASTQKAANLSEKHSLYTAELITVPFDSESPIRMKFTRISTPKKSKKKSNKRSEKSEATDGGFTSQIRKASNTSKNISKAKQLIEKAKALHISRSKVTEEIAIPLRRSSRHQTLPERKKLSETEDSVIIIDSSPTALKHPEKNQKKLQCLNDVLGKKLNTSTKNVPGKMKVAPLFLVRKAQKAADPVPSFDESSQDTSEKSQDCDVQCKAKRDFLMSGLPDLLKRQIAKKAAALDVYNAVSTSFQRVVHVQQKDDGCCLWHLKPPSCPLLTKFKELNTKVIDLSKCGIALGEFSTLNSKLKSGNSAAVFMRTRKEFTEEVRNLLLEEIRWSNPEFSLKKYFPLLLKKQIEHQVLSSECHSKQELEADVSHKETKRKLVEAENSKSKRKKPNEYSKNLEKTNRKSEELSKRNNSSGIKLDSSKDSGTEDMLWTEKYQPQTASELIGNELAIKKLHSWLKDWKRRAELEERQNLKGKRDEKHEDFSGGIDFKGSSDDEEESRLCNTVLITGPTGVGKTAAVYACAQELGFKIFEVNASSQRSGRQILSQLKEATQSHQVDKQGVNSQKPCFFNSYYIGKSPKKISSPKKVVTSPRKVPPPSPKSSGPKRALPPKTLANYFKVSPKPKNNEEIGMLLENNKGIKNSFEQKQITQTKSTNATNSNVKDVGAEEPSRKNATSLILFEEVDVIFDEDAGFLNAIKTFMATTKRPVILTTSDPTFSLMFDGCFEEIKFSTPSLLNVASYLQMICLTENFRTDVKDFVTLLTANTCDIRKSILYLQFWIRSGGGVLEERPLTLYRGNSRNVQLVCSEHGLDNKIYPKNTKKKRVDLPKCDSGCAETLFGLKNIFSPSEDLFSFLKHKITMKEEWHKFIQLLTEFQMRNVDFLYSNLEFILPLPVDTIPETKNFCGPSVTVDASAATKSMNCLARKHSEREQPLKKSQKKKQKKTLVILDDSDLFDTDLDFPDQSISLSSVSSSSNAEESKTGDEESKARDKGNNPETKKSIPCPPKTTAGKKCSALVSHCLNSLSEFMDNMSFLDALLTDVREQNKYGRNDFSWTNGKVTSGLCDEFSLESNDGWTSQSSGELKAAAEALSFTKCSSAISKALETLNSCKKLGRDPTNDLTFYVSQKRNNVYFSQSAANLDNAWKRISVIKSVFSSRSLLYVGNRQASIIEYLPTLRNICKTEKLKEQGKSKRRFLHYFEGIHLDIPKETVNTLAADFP

Tested on in one assay: not listed separately
Kind of assay: Validation screen for small molecules that induce genotoxicity in human embryonic kidney (HEK293T) cells expressing luciferase-tagged ELG1 (AID 493106). To be noted: luminescence; series mostly up to 46.1 µM. In short, it runs like this:
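HEK293T cells expressing luciferase-tagged ELG1 were exposed to compound or DMSO vehicle for 16 hr at 37 °C, 5% CO2. Genotoxic stress raises ELG1 levels, so increased luciferase signal after ONE-Glo addition and 30 min at room temperature marks hits.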
Turning to `Cc1cn[nH]c1`, the Potency result is “inactive”.
With `O=C(O)COCCN1CCN(C(c2ccccc2)c2ccc(Cl)cc2)CC1` (stereo not drawn), the Potency entry is “inactive”.
On to `CCCC(CCC)C(=O)O`, for which the Potency result was “inactive”.

Another assay addresses ATPase family AAA domain-containing protein 5 (Homo sapiens) (UniProt Q96QE3). Put plainly: Validation screen for small molecules that inhibit ELG1-dependent DNA repair in human embryonic kidney (HEK293T) cells expressing luciferase-tagged ELG1 (AID 493107). Also: nearly all actives have a fitted effect of over 70% in size. Also: potency is read from the fitted curve at half-maximal effect. To be noted: HEK293T ELG1-luciferase level, luminescence, 5-fluorouridine co-treatment, 16 h; series mostly up to 46.1 µM. In short, it runs like this: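 HEK293T cells expressing luciferase-tagged ELG1 were co-treated with 5-fluorouridine and compound or DMSO for 16 hr at 37 °C, 5% CO2. Luciferase activity was then read with ONE-Glo after 30 min at room temperature; suppressed signal indicates blocked ELG1 function.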
Regarding `Nc1nc2c(ncn2COCCO)c(=O)[nH]1`, the Potency result is “inactive”.
On to `CNC[C@H](O)c1cccc(O)c1`, for which the Potency result was “inactive”.
On the same count and under the same terms, for `OC(CCN1CCCCC1)(c1ccccc1)C1CC2C=CC1C2` (stereo not drawn) the value was “inactive”; for `O=c1[nH]cnc2[nH]ncc12`, “inactive”; for `O=C(Nc1nc2ccccc2n1CCN1CCOCC1)c1cccc([N+](=O)[O-])c1`, 8.2 µM (active).
The same measure, in the same setting: for `Nc1ncnc2nc(-c3ccc(N4CCOCC4)nc3)cc(-c3cccc(Br)c3)c12` the value was 4.11 µM (active); for `CCn1cc(C(=O)O)c(=O)c2cc(F)c(N3CCNC(C)C3)c(F)c21` (stereo not drawn), “inactive”; for `CC(=O)Oc1ccccc1C(=O)O`, “inactive”.
Still for that read-out and setting: for `NC[C@H](O)c1ccc(O)c(O)c1` the value was “inactive”; for `Cc1cn[nH]c1`, “inactive”; for `O=C(O)COCCN1CCN(C(c2ccccc2)c2ccc(Cl)cc2)CC1` (stereo not drawn), “inactive”.

Another assay concerns the target Thyrotropin-releasing hormone receptor (Homo sapiens) (UniProt P34981). Put plainly: qHTS for Small Molecule Agonists and Allosteric Enhancers of Human TRH Receptor: Validation Screen for Agonists (AID 493127;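 active = calcium activation more than 3 SD above the typical response in the agonist read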;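 also: intracellular calcium rise by fluo-8 fluorescence before TRH EC20 addition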). To be noted: TRH receptor agonist cell assay; at 2 µM; stronger effect = higher value. In short, it runs like this: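 TRHR-expressing cells were plated overnight in serum-containing medium, then loaded with fluo-8 calcium dye at room temperature for 30 min–1.5 h. After a 10 s baseline, compound was pin-transferred and calcium fluorescence (ex 480/em 530) read kinetically for agonist response.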
A general note: qHTS replaces the single test concentration by a dilution series.
In the case of `CCOC(=O)C1=C[C@]2(CC)CCCN3CCc4c(n1c1ccccc41)[C@@H]32`, the activation is 0.0625% (inactive).
The same measure, in the same setting: for `NC(=O)c1cnccn1` the value was 0.688% (inactive); for `Cc1[nH]c(=O)c(C#N)cc1-c1ccc2nccn2c1`, 0.25% (inactive); for `CC(C)NCC(O)COc1ccc(COCCOC(C)C)cc1` (stereo not drawn), -0.25% (inactive).
As to `CCOC(=O)N1CCC(=C2c3ccc(Cl)cc3CCc3cccnc32)CC1`, the activation was -10.4% (inactive).
On the same count and under the same terms, for `CCCCNc1cc(C(=O)O)cc(S(N)(=O)=O)c1Oc1ccccc1` the value was 1.31% (inactive).
As for `NNCCc1ccccc1`, the activation was 1.5% (inactive).
Consider `CCCC(CCC)C(=O)O`, for which the activation is 0.688% (inactive).

Tested on in another assay: not listed separately
Put plainly: Nrf2 qHTS screen for inhibitors: Validation (AID 493153; active = well fitted inhibition curve with a large enough effect in the main read-out, with a control signal flat, not every such curve was filed as active; also: potency is read from the fitted curve at half-maximal effect). To be noted: A549 ARE-Fluc reporter, 18-24 h; Potency: luciferase luminescence; viability change: measured here: cytotoxicity max response; luciferase luminescence, at 46.1 µM (top of the series). Summed up: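 A549 cells carrying an ARE-driven firefly luciferase reporter, in 5% FBS OPTI-MEM, were treated with compounds in concentration-response for 18-24 h at 37°C. Viability was read by CellTiter-Fluor fluorescence, then Nrf2 activity by luciferase luminescence.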
For the compound `Nc1nc2c(ncn2COCCO)c(=O)[nH]1`, the Potency result is “inactive” and the viability change was -1.37%.
Consider `CCOC(=O)C1=C[C@]2(CC)CCCN3CCc4c(n1c1ccccc41)[C@@H]32`, for which the Potency entry was “inactive” and the viability change is -5.34%.
On to `C[C@]12CCC(=O)C=C1CC[C@@H]1[C@@H]2[C@@H](O)C[C@@]2(C)[C@H]1CC[C@]2(O)C(=O)CO`, for which the Potency was 0.0731 µM (active) and the viability change is -7.36%.
Regarding `CNC[C@H](O)c1cccc(O)c1`, the Potency result is “inactive” and the viability change was -8.68%.
For `OC(CCN1CCCCC1)(c1ccccc1)C1CC2C=CC1C2` (stereo not drawn), the Potency entry was “inactive” and the viability change is -8.46%.
On to `Cc1ccc(N(CC2=NCCN2)c2cccc(O)c2)cc1`, for which the Potency result is “inactive” and the viability change amounted to 4.38%.
Take `NC(=O)c1cnccn1`: the Potency entry was “inactive” and the viability change is -0.821%.
On to `O=c1[nH]cnc2[nH]ncc12`, for which the Potency result was “inactive” and the viability change amounted to 5.19%.
Consider `Cc1[nH]c(=O)c(C#N)cc1-c1ccc2nccn2c1`, for which the Potency result was “inactive” and the viability change worked out at 7.27%.
For `CC(C)NCC(O)COc1ccc(COCCOC(C)C)cc1` (stereo not drawn), the Potency result is “inactive” and the viability change is 3.25%.
Turning to `Nc1nc2ccc(OC(F)(F)F)cc2s1`, the Potency result was “inactive” and the viability change was -4.99%.
The corresponding values for `Cc1oncc1C(=O)Nc1ccc(C(F)(F)F)cc1` are “inactive” and 0.653%.
The corresponding values for `CCn1cc(C(=O)O)c(=O)c2cc(F)c(N3CCNC(C)C3)c(F)c21` (stereo not drawn) are “inactive” and -3.76%.
On to `CCCCNc1cc(C(=O)O)cc(S(N)(=O)=O)c1Oc1ccccc1`, for which the Potency result is “inactive” and the viability change is 10.1%.
On to `NNCCc1ccccc1`, for which the Potency entry is “inactive” and the viability change turned out to be 2.04%.
As to `CC(=O)Oc1ccccc1C(=O)O`, the Potency result is “inactive” and the viability change was -7.95%.
Take `NC[C@H](O)c1ccc(O)c(O)c1`: the Potency result is “inactive” and the viability change came out at 3.52%.
For `Cc1cn[nH]c1`, the Potency entry is “inactive” and the viability change is 9.47%.
Take `O=C(O)COCCN1CCN(C(c2ccccc2)c2ccc(Cl)cc2)CC1` (stereo not drawn): the Potency result was “inactive” and the viability change was determined as 1.19%.
In the case of `CCCC(CCC)C(=O)O`, the Potency entry is “inactive” and the viability change was determined as 2.98%.

Tested on in a further assay: not listed separately
Put plainly: qHTS for Inhibitors of Cell Surface uPA Generation: Validation Assay (AID 493164).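 Also: RAW 264.7 macrophage cells exposed to compound for 18 h.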 To be noted: mouse cells, plasminogen activation; series mostly up to 38.3 µM. In short, it runs like this: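 RAW 264.7, 4000 cells/well, o/n plating; cpd 7-pt 1:5 dilution 2.45 nM–38.3 uM final; 18 h, 37 C/5% CO2; ATP-Lite, 5 s luminescence exposure.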
In the case of `Nc1nc2c(ncn2COCCO)c(=O)[nH]1`, the outcome was inactive.
Same read-out and setting: for `CCOC(=O)C1=C[C@]2(CC)CCCN3CCc4c(n1c1ccccc41)[C@@H]32` the value was “inactive”.
On the same count and under the same terms, for `C[C@]12CCC(=O)C=C1CC[C@@H]1[C@@H]2[C@@H](O)C[C@@]2(C)[C@H]1CC[C@]2(O)C(=O)CO` the value was “inactive”; for `CNC[C@H](O)c1cccc(O)c1`, “inactive”.
With `OC(CCN1CCCCC1)(c1ccccc1)C1CC2C=CC1C2` (stereo not drawn), the compound was classed as inactive.
Consider `Cc1ccc(N(CC2=NCCN2)c2cccc(O)c2)cc1`, for which the call was inactive.
Turning to `NC(=O)c1cnccn1`, the compound was classed as inactive.
`O=c1[nH]cnc2[nH]ncc12`: the result was inactive.
The same measure, in the same setting: for `Cc1[nH]c(=O)c(C#N)cc1-c1ccc2nccn2c1` the value was “inactive”; for `CC(C)NCC(O)COc1ccc(COCCOC(C)C)cc1` (stereo not drawn), “inactive”; for `Cc1cc2c(C(C)C)c(O)c(O)c(C=O)c2c(O)c1-c1c(C)cc2c(C(C)C)c(O)c(O)c(C=O)c2c1O`, “inactive”.
For the compound `Nc1nc2ccc(OC(F)(F)F)cc2s1`, the call was inactive.
Regarding `Cc1cccc(-c2[nH]c(C(C)(C)C)nc2-c2ccc3nccnc3c2)n1`, the compound was called inactive.
As for `CCOC(=O)N1CCC(=C2c3ccc(Cl)cc3CCc3cccnc32)CC1`, the result was inactive.
`O=C(Nc1nc2ccccc2n1CCN1CCOCC1)c1cccc([N+](=O)[O-])c1`: the outcome was inactive.
For the compound `Cc1oncc1C(=O)Nc1ccc(C(F)(F)F)cc1`, the result was inactive.
Still for that read-out and setting: for `Nc1ncnc2nc(-c3ccc(N4CCOCC4)nc3)cc(-c3cccc(Br)c3)c12` the value was “inactive”.
For the compound `CN1CCN(CCCN2c3ccccc3Sc3ccc(C(F)(F)F)cc32)CC1`, the compound was classed as inactive.
Still for that read-out and setting: for `CCn1cc(C(=O)O)c(=O)c2cc(F)c(N3CCNC(C)C3)c(F)c21` (stereo not drawn) the value was “inactive”.
For the compound `CCCCNc1cc(C(=O)O)cc(S(N)(=O)=O)c1Oc1ccccc1`, the outcome was inactive.
Consider `NNCCc1ccccc1`, for which the compound was classed as inactive.
Same read-out and setting: for `CC(=O)Oc1ccccc1C(=O)O` the value was “inactive”; for `NC[C@H](O)c1ccc(O)c(O)c1`, “inactive”; for `Cc1cn[nH]c1`, “inactive”.
Consider `O=C(O)COCCN1CCN(C(c2ccccc2)c2ccc(Cl)cc2)CC1` (stereo not drawn), for which the result was inactive.
`CCCC(CCC)C(=O)O`: the compound was called inactive.
